For seven compounds, growth results are on record in PubChem BioAssay (NCI).

Common to all, as to experiment: NCI-60 one-dose screen, 48 h (100 = growth as untreated, 0 = no growth, -100 = all killed)
What all share (details): 10 µM unless noted

The test system of assay [1] is SK-MEL-2 melanoma.
For assay [2], the system named is EKVX NSCLC.
In assay [3] the test system is SN12C renal.
The test system of assay [4] is UO-31 renal.
In assay [5] the test system is TK-10 renal.
Assay [6] has as its system ACHN renal.
Assay [7] deals with CAKI-1 renal.
Assay [8] concerns A498 renal.
Assay [9] deals with CCRF-CEM leukemia.
Assay [10] deals with MOLT-4 leukemia.
Assay [11] has as its system SR leukemia.
Assay [12] relates to RPMI-8226 leukemia.
Assay [13] deals with OVCAR-8 ovarian.
In assay [14] the test system is OVCAR-5 ovarian.
Assay [15] relates to OVCAR-4 ovarian.
Assay [16] concerns SK-OV-3 ovarian.
Assay [17] concerns IGROV1 ovarian.
For assay [18], the system named is OVCAR-3 ovarian.
Assay [19] concerns HS 578T breast.
For assay [20], the system named is NCI/ADR-RES ovarian.

Compounds without any hit were thinned out: in the full panel of roughly 83,000, 20% have a hit.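 Growth was measured after 48 h exposure to one concentration of compound in 96-well plates. Values under 10 count as active.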 A number with no mark means an inactive call. Calls of active or inactive are those of the source.

With `CCOC(=O)c1c(NC(=S)Nc2ccc([N+](=O)[O-])cc2)sc2c1CCCCC2`, the growth in assay [1] was 66.6%; in assay [2], 79.2%; in [3] it was 55.7%; in assay [4], 76.2%; in [5], 85.9%; in assay [6], 84.6%. Also, the growth in assay [7] was 79.1%; in assay [8], 49.8%; in assay [9], 64%; in assay [10], 72.9%; in assay [11] it was 61.7%; in assay [12] it was 46.7%. Also, the growth in [13] was 77.3%; in assay [14] it was 93.7%; in assay [15] it was 71.6%; in [16], 66%; in assay [17], 89.7%; in assay [18] it was 65.1%. Besides, the growth in assay [19] is 81.8%; in assay [20] it was 54%.

Consider `CC(Cc1cccc2ccccc12)C(N)=O` (stereo not given), for which the growth is 105% in [1]; 104% in assay [2]; 97.2% in [3]; 87.3% in [4]; 98.7% in assay [5]; 103% in assay [6]. Also, the growth was 93.8% in assay [7]; 100% in assay [8]; 97.1% in assay [9]; 99.8% in assay [10]; 101% in assay [11]; 102% in assay [12]. Further, the growth in assay [13] was 108%; in assay [14], 94.9%; in assay [15], 107%; in [16], 102%; in assay [17], 96.8%; in [18] it was 113%. Further, the growth in assay [19] is 99.2%; in assay [20], 110%.

`COc1ccccc1/C=C/C1=C(C)CCC(c2ccccc2OC)C1C` (stereo not given): the growth in [1] is -7.95% (active); in assay [2] it was 35%; in assay [3], 28%; in [4] it was 4.1% (active); in [5], 41.1%; in assay [6], 13%. Further, the growth in [7] is 2.23% (active); in assay [8], -4.12% (active); in assay [9], -9.01% (active); in assay [10] it was 4.37% (active); in [11], -13.2% (active); in assay [12] it was -4.33% (active). The growth in assay [13] was 19.7%; in assay [14], 28.9%; in [15], 42.7%; in assay [16], 33.4%; in assay [17], -48.7% (active); in assay [18], -21.6% (active). The growth is 11.1% in [19] and 18% in assay [20].

`COc1cc(/C=C2\CN(S(=O)(=O)c3ccc(C)cc3)C/C(=C\c3cc(CN4CCCC4)c(O)c(OC)c3)C2=O)cc(CN2CCCC2)c1O`: the growth was 14.4% in [1]; 0.183% (active) in [2]; -56.1% (active) in assay [3]; 4.71% (active) in [4]; 24.7% in assay [5]; 1.63% (active) in assay [6]. Further, the growth in assay [7] is 23.9%; in [8] it was 40.9%; in assay [9], -5.62% (active); in [10], -8.53% (active); in assay [11], -19.4% (active); in assay [12], -34.6% (active). Further, the growth was 8.04% (active) in [13]; -2.7% (active) in assay [14]; 12.1% in [15]; 33.9% in [16]; -20.1% (active) in assay [17]; -27.8% (active) in assay [18]. Further, the growth in assay [19] was 9.95% (active); in assay [20] it was 77.8%.

With `C/C(=C(\c1ccc(OCCCN(C)C)cc1)c1ccc(OC(=O)Cc2ccccc2)cc1)c1ccc(Cl)cc1`, the growth in assay [1] was 92.7%; in assay [2], 70.4%; in [3], 87.3%; in assay [4] it was 62%; in [5], 87.8%; in assay [6], 94.3%. The growth is 83.7% in assay [7]; 103% in assay [8]; 66.4% in assay [9]; 48.7% in assay [10]; -34.9% (active) in [11]; 27.1% in assay [12]. The growth in assay [13] was 89.2%; in [14] it was 89.3%; in assay [15], 69.8%; in assay [16] it was 73.3%; in assay [17], 88.4%; in assay [18] it was 70.4%. Besides, the growth is 66.4% in [19] and 85.1% in [20].

With `COc1cc2c(c(OC)c1OC)CCC(c1cccc(C(=O)Nc3ccc([N+](=O)[O-])cc3)c1)O2` (stereo not given), the growth is 43% in assay [1]; 55.4% in assay [2]; 51.1% in assay [3]; 29.3% in assay [4]; 57.8% in [5]; 40.7% in assay [6]. Moreover, the growth in [7] is 50.5%; in assay [8], 25.5%; in assay [9], 15.1%; in assay [10] it was 4.06% (active); in assay [11], 24.9%; in [12], 9.24% (active). Besides, the growth was 42% in assay [13]; 84.3% in [14]; 40.7% in assay [15]; 78.4% in assay [16]; 72.2% in [17]; 56.5% in [18]. Also, the growth in assay [19] is 77.1%; in [20], 38.2%.

`O=C(Cn1cc(CSc2nc3ccccc3o2)nn1)Nc1ccc([N+](=O)[O-])cc1`: the growth was 106% in assay [1]; 104% in assay [2]; 102% in [3]; 78.8% in assay [4]; 104% in [5]; 95.2% in [6]. The growth was 82% in assay [7]; 101% in assay [8]; 105% in assay [9]; 94.1% in assay [10]; 101% in [11]; 97.3% in assay [12]. For the same compound, the growth in assay [13] was 107%; in assay [14] it was 100%; in assay [15], 96.9%; in assay [16], 76.6%; in assay [17], 91.6%; in assay [18] it was 103%. For the same compound, the growth is 95.3% in assay [19] and 97.4% in assay [20].
